Screening results: PubChem, National Center for Advancing Translational Sciences (NCATS)
Compounds with a hit are over-represented: about 11% of the library has one in this group of screens.
BAZ2B inh – qHTS Assay for Inhibitors of BAZ2B; 4.4% of 360,000 active; Bromodomain adjacent to zinc finger domain protein 2B (Homo sapiens), Q9UIF8; Potency, µM (highest dose often 114 µM), for the others: at the top dose activity change, negative = inhibition, actives largely listed as inhibitors; AlphaScreen BAZ2B-H3K14Ac peptide displacement; further: on the % scale 0 is the no-effect control and ±100 the full control effect; nearly all actives have a fitted effect of over 60% in size
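Protein-peptide AlphaScreen: BAZ2B 50 nM, b-H3K14Ac 50 nM, 1x PBS pH 7.4 + 0.01% Tween-20. Preincubation 30 min RT; cpd 30 min RT (top 110 uM); beads 20 min RT, light-protected.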
G9a block – qHTS Assay for Inhibitors of Histone Lysine Methyltransferase G9a; G9a H3K9 monomethylation, AlphaScreen, 2 h; Histone-lysine N-methyltransferase EHMT2 (Homo sapiens), Q96KQ7; 8.8% of 350,000 active; Potency, µM (titrated, usually from 102 µM), inactives show at the top dose activity, negative = inhibition, actives largely listed as inhibitors; further: on the % scale 0 is the no-effect control and ±100 the full control effect; nearly all actives have a fitted effect of over 75% in size
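Readings reflect AlphaScreen signal from monomethyl-H3K9 antibody detection. HMT at 20 nM; substrate b-H3K9 500 nM; cofactor SAM 20 uM; 2 h RT reaction; compounds tested as titrations in qHTS with 15 min preincubation.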
HP1b binding inh – HTS for Inhibitors of HP1-beta Chromodomain Interactions with Methylated Histone Tails; Chromobox protein homolog 1 (Homo sapiens), P83916; AlphaScreen HP1-beta / biotin-H3K9me3 peptide binding; Potency, µM (top dose mostly 114 µM), for inactives: at the highest dose activity change, negative = inhibition, hits mostly inhibitors; 0.56% of 390,000 active; AID 540317, 2011; further: nearly all actives have a fitted effect of over 70% in size
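AlphaScreen: HP1-beta (50 nM) preformed 30 min with biotin-H3(1-18)K9me3 peptide (50 nM) in PBS pH 7.4, 0.01% Tween-20. Compound added for 30 min at RT, then streptavidin donor/nickel chelate acceptor beads (10 ug/mL) for 30 min.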
JMJD2A Tudor – qHTS Assay for Inhibitors of JMJD2A-Tudor Domain | Lysine-specific demethylase 4A (Homo sapiens), O75164 | AlphaScreen JMJD2A-Tudor / H3K4me3 peptide binding | 4.4% of 390,000 active | Potency, µM (top dose mostly 114 µM), without a hit: at the highest dose activity change, negative = inhibition, usual class: inhibitors; further: on the % scale 0 is the no-effect control and ±100 the full control effect; nearly all actives have a fitted effect of over 50% in size
L3MBTL1 block – qHTS Assay for the Inhibitors of L3MBTL1 | 0.66% of 230,000 active | AID 485360, 2010 | AlphaScreen L3MBTL1–H3K9me1 peptide binding | Potency, µM (highest dose often 57.1 µM), without a hit: top-dose activity, negative = inhibition, most hits filed as inhibitors; further: on the % scale 0 is the no-effect control and ±100 the full control effect; nearly all actives have a fitted effect of over 60% in size
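Displacement of a biotinylated histone H3(1-15) peptide monomethylated at Lys9 (75 nM) from L3MBTL1 (50 nM) was measured by AlphaScreen after a 30 min room-temperature compound incubation; cefsulodin titration served as intraplate control.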
Active calls of the source: *; ? = inconclusive; / = not tested or not shown; ! = a repeat was not active; [ ] = remark or other dose. The call rests on the fitted dose curve; in most records, active means well fitted inhibition curve with a large enough effect; inconclusive means small, poorly fitted or top-dose-only effect; inactive means no such curve, though single readings can be large or run the other way. Potency means the concentration at half of the fitted maximal effect.

SMILES | BAZ2B inh | G9a block | HP1b binding inh | JMJD2A Tudor | L3MBTL1 block
O=C(COC(=O)c1ccc(Cl)c([N+](=O)[O-])c1)Nc1ccccc1OC(F)F | 0.1% | 1.58µM* | 18.8% | 2.1% | -10.2%
N#C/C(=C/c1ccco1)C(N)=S | ? | / | -0.7% | -24.5% | ?
C#CCOCCOCCOCCNc1nc(N2CCN(C(=O)[C@H]([C@@H](C)CC)n3cc(CCCCN)nn3)CC2)nc(N2CCN(C(=O)[C@H](CCCCN)n3cc(CCC(=O)O)nn3)CC2)n1 | -21.8% | 8.0%[2.33 µM] | 27.8% | 4.9% | 4.5%
COc1ccc(N2CC(C(=O)Nc3nnc(SCC(=O)N4CCCC4)s3)CC2=O)cc1 (stereo unspecified) | -8.0% | / | 22.4% | -19.9% | /
O=C1NC2(CCCCC2)C(=O)N1/N=C/c1ccc(O)cc1O | ? | 3.98µM* | -18.5% | -15.3%[11.4 µM] | /
CC(=O)OCCCCCCCCCCC[N+]1(C)CCCCC1 | -21.2% | 44.7µM* | 18.6% | -1.7% | 4.2%
Cc1c(C(=O)OCC[N+]2(C)CCCCC2)oc2ccccc12 | -21.3% | 28.2µM* | -21.6% | -8.5% | 3.6%
Cc1cccc(C(=O)NCCc2nc3ccccc3n2CCC(C)C)c1 | -2.4% | -3.8%[59 µM] | 54.4% | -10.7% | /
COc1ccccc1C(=O)Nc1nc(N)n(-c2ccccc2)n1 | ? | -10.0%[59 µM] | 33.1% | 4.4% | -4.8%
COc1ccc(Cn2nnnc2C(c2ccccn2)N2CCN(c3ccc(O)cc3)CC2)cc1 (stereo unspecified) | / | / | ? | 31.6µM* | /
CCOC(=O)c1c(C)n(CCNC(C)=O)c2ccc(O)cc12 | -2.3% | -3.4% | 15.7% | -13.8% | /
COc1cccc(N2CC(C(=O)Nc3nnc(SCC(=O)NC4CCCC4)s3)CC2=O)c1 (stereo unspecified) | -25.0% | 31.6µM* | 36.8% | -7.3% | /
NC(=S)N/N=C/c1ncc(C(F)(F)F)cc1Cl | 50.1µM* | -28.2% | 41.7% | ? | ?
Cc1ccc2nc(SC(Cc3cc(Cl)ccc3Cl)C(=O)O)[nH]c2c1 (stereo unspecified) | -4.1% | 4.9%[59 µM] | -7.7% | -4.9% | /
COc1cccc(NC(=O)CCC2CCN(C(=O)c3cncs3)CC2)c1 | 2.3% | 39.8µM* | 29.9% | -4.8% | /
S=c1nc(-c2ccccc2Br)[nH][nH]1 | 12.0% | 0.794µM* | ? | 0.794µM* | -16.2%
Cc1ccc(-c2nc3ccccc3s2)cc1NC(=S)NC(=O)/C=C/c1ccco1 | ? | 50.1µM* | 8.3% | -26.1% | -0.1%
Cc1cc(C)cc(NC(=O)CN(C)S(=O)(=O)c2ccc3[nH]c4c(c3c2)CCCC4)c1 | -34.6% | ? | 8.1% | ? | /
N=C1/C(=C\c2ccc(SCc3ccccc3)o2)C(=O)N=C2SC(CC(=O)N3CCOCC3)=NN12 | 44.7µM* | ? | 5.8% | ? | /
CCCCN=C1NN=C(c2ccc(C)c(C)c2)CS1 | -35.5% | 31.6µM* | ? | -21.1%[11.4 µM] | /
COc1ccc(F)cc1S(=O)(=O)NCC(=O)NCc1cc(=O)n(C)c(=O)n1C | -4.8% | -29.0% | 65.8% | -11.6% | /
Nc1ccccc1SCc1cn2cccnc2n1 | 8.6% | 35.5µM* | 33.4% | -24.8% | -4.2%
O=C(Cn1c(=O)oc2cc(S(=O)(=O)NCc3ccccc3)ccc21)N(CCO)Cc1ccccc1 | 0.7% | 9.4%[59 µM] | -4.3% | -15.1% | /
O=C(CCn1c(=O)oc2ccccc21)Nc1ccccc1 | 3.5% | 35.5µM* | 9.1% | -15.8% | 2.0%
NS(=O)(=O)c1ccc(N2CCOCC2)c(C(=O)NCCCSc2ccccc2)c1 | -6.6% | 12.3%[2.33 µM] | 56.9% | -0.3% | 1.9%
SMILES | BAZ2B inh | G9a block | HP1b binding inh | JMJD2A Tudor | L3MBTL1 block
Cc1cccc(-n2c(-c3csc(C)c3)n[nH]c2=S)c1 | -33.1% | 0.316µM* | ? | 11.2µM* | /
CNC(=O)OCc1cccc(COC(=O)NC)n1 | ? | 44.7µM*! | 32.1% | -4.8% | 4.7%
CCCC(C)c1nnc(NC(=O)C2CCCO2)s1 (stereo unspecified) | -1.4% | ? | -21.1% | -12.5% | -6.2%[11.4 µM]
COc1cc(/C=C2/C(=N)N3N=C(CC(=O)N4CCOCC4)SC3=NC2=O)ccc1OCc1ccccc1F | ? | 12.9% | 38.5% | -26.0% | /
Cc1ccc(NC(=O)Cn2c(=O)n(CCC(C)C)c(=O)c3cccnc32)cc1C | 0.5% | -14.3%[59 µM] | 22.5% | -8.0% | /
O=C(CN1C(=O)NC(Cc2ccccc2)C1=O)Nc1ccccc1F (stereo unspecified) | 1.7% | 19.4%[12.7 µM] | 58.9% | -4.1% | 3.9%
COc1ccc(-n2nc(C)c3c(C(F)(F)F)cc(-c4cccnc4)nc32)cc1 | 0.1% | 7.6%[59 µM] | 49.7% | 13.8% | /
CCn1c2ccc(C)cc2c2nnc(SCCN3CCCCC3)nc21 | 2.2% | 7.0% | -0.8% | -20.9% | /
NS(=O)(=O)c1ccc(CCNC(=O)CSc2ccccc2)cc1 | 9.9% | 8.4% | 40.8% | -3.8%[11.4 µM] | 8.0%
O=C(Nc1ccccc1N1CCCC1)C1CCN(C(=O)c2ccc(Cl)cc2)CC1 | -9.7% | 50.1µM* | -11.9% | -29.0% | 0.2%
Cc1cccc(OCCn2c(CCNC(=O)C3CCCCC3)nc3ccccc32)c1 | / | / | 6.0%[57 µM] | 6.9%[57.1 µM] | /
CCOc1ccc(C2c3c(oc4ccc(C)cc4c3=O)C(=O)N2CCCN2CCOCC2)cc1 (stereo unspecified) | 0.4% | 5.1%[59 µM] | 23.6% | -6.7% | /
O=C(c1nnsc1S(=O)(=O)c1ccc(Cl)cc1)N1CCOCC1 | -23.4% | 50.1µM* | 23.1% | -15.0% | -2.9%
C(=N\Nc1nc(-c2ccccc2)cs1)/c1cccs1 | ? | 14.1µM* | -23.6% | -34.2% | -12.8%
O=C1c2cc(O)cc(O)c2C(=O)c2c1cc(O)c([C@@H](CO)CCO)c2O | / | / | ? | 79.4µM* | /
COc1cccc(C(=O)NCCS(=O)(=O)N2CCN(C(=O)c3ccco3)CC2)c1 | 11.5% | 14.1µM* | 36.7% | -2.7% | -1.3%
Cc1cccc2cc(CN(Cc3ccccc3)Cc3nnnn3Cc3ccccc3)c(=O)[nH]c12 | / | / | 10.8%[57 µM] | -22.3%[57.1 µM] | /
Cc1ccccc1CNC(=O)CN1C(=O)CCCc2ccccc21 | 5.5% | 4.3%[59 µM] | -4.2% | -19.8% | /
Cc1cc(Cl)c2ccccc2n1 | 4.2% | -7.9%[59 µM] | 41.8% | 0.3% | 0.2%
CCc1ccc(/C=C/c2c[nH]c3ccccc23)[n+](CC)c1 | -0.2% | 7.08µM* | 21.8% | ? | 2.6%
Cc1cc(-c2ccc(/C=N/n3cnnc3)o2)c(C)c([N+](=O)[O-])c1 | -37.0% | 39.8µM* | -8.7% | ? | /
CCC(=O)NC1=C(NC(C)c2ccccc2)C(=O)c2ccccc2C1=O (stereo unspecified) | ? | ? | 0.9% | -28.7% | /
